Legend:
[1] = system: Vero E6 infected with SARS-CoV-2; experiment: morphology score (similarity to uninfected cells); higher = more like uninfected cells; details: 24 h
[2] = system: Vero E6 infected with SARS-CoV-2; experiment: SARS-CoV-2 infection rate relative to infected DMSO; higher = more infection, active = 60 or less; details: 24 h

Row | Structure (SMILES) | morphology score [1] | SARS-CoV-2 infection rate [2]
1 | CN(CC(=O)O)C(=N)N [creatine] (10 µM) | 0.0148 | 113% (inactive)
2 | O=C(O)c1ccccc1S [o-mercapto-benzoic-acid] (10 µM) | 0.201 | 101% (inactive)
3 | CCN(CC)CCCC(C)Nc1ccnc2cc(Cl)ccc12 (centres undefined) [chloroquine] (10 µM) | 0.554 | 57.5% (active)
4 | N#Cc1cc(NC(=O)C(=O)O)c(Cl)c(NC(=O)C(=O)O)c1 [lodoxamide] (10 µM) | -0.0976 | 110% (inactive)
5 | Cc1cc(C#N)cc(C)c1Oc1nc(Nc2ccc(C#N)cc2)nc(N)c1Br [etravirine] (10 µM) | 0.364 | 98% (inactive)
6 | Fc1ccc(-c2nc3n(c2-c2ccncc2)CCS3)cc1 (10 µM) | 0.209 | 94% (inactive)
7 | Cn1c(NCCN(CCO)CCCc2ccc([N+](=O)[O-])cc2)cc(=O)n(C)c1=O [nifekalant] (10 µM) | -0.0636 | 120% (inactive)
8 | O=C(c1ccc(OCCCc2c[nH]cn2)cc1)C1CC1 [ciproxifan] (10 µM) | 0.181 | 95.5% (inactive)
9 | OC(c1cc(C(F)(F)F)nc2c(C(F)(F)F)cccc12)C1CCCCN1 (centres undefined) [mefloquine] (0.833333 µM) | -0.113 | 112% (inactive)
10 | CCOC(=O)Nc1ccc(NCc2c(C)cc(C)cc2C)cc1N (10 µM) | -0.0161 | 108% (inactive)
11 | O=C(NCCS(=O)(=O)c1ccc(C(F)(F)F)cn1)c1ccc(Cl)cc1 (10 µM) | 0.178 | 99% (inactive)
12 | COc1ccc(C2CNC(=O)C2)cc1OC1CCCC1 (centres undefined) [rolipram] (10 µM) | 0.39 | 100% (inactive)
13 | CC1/C=C/C=C/C=C/C=C/C=C/C=C/C=C/C(OC2O[C@H](C)[C@@H](O)[C@H](N)[C@@H]2O)CC(O)C(C(=O)O)C(O)CC(=O)CC(O)CC(O)CC(O)CC(=O)CCCC(=O)CC(=O)OC1C(C)CC(C)C(O)CC(=O)c1ccc(N)cc1 (some centres undefined) [candicidin] (0.833333 µM) | 0.198 | 100% (inactive)
14 | CCOC(=O)c1ccc(O)cc1 [ethyl-paraben] (10 µM) | -0.0381 | 104% (inactive)
15 | O=P(O)(O)C(O)(Cn1ccnc1)P(=O)(O)O [zoledronic-acid] (10 µM) | 0.0372 | 116% (inactive)
16 | Cc1nc(C)c(Cl)c(O)c1Cl [clopidol] (10 µM) | -0.0297 | 108% (inactive)
17 | CCOc1cc(C(=O)Nc2ccc(Cl)c(-c3nc4ccccc4[nH]3)c2)cc(OCC)c1OCC (10 µM) | -0.0242 | 100% (inactive)
18 | Cc1cc(CN)cc(C)c1NC(=O)c1ccc(-c2cc(Cl)ccc2Cl)o1 (10 µM) | 0.717 | 7.5% (active)
19 | CCOCCn1c(N2CCCN(C)CC2)nc2ccccc21 [emedastine] (10 µM) | 0.137 | 100% (inactive)
20 | CC(C)c1ccc(C(=O)c2cccs2)c(SCCCCCCCCN(C)C)n1 (0.833333 µM) | 0.361 | 94.5% (inactive)
21 | CCCCN1CCC(CNC(=O)c2c3n(c4ccccc24)CCCO3)CC1 [piboserod] (10 µM) | 0.132 | 92.5% (inactive)
22 | OC[C@H]1OC(O)[C@H](O)[C@@H](O)[C@@H]1O (some centres undefined) [dextrose] (10 µM) | -0.00495 | 110% (inactive)
23 | CC(C)c1cc2c(cc1S(=O)(=O)O)[C@@]1(C)CCC[C@@](C)(C(=O)O)[C@@H]1CC2 [ecabet] (10 µM) | 0.0527 | 102% (inactive)
24 | N=C(N)NCCC[C@H](NC(=O)c1sccc1NS(=O)(=O)c1cccc2nsnc12)C(=O)O (10 µM) | 0.0108 | 108% (inactive)

Row | Structure (SMILES) | morphology score [1] | SARS-CoV-2 infection rate [2]
25 | NNCCc1ccccc1 [phenelzine] (10 µM) | 0.113 | 102% (inactive)
26 | O=C(c1ccc(F)cc1)N1CCC[C@H](c2nc(-c3ccc(F)cc3)no2)C1 (10 µM) | 0.242 | 93.5% (inactive)
27 | Cc1ncc(CO)c(C=O)c1O [pyridoxal] (10 µM) | -0.165 | 109% (inactive)
28 | C[C@@H]1NC(=O)[C@@H](N)CNC(=O)[C@H](C2CCNC(=N)N2)NC(=O)/C(=C/NC(N)=O)NC(=O)[C@H](CNC(=O)CC(N)CCCN)NC1=O.N=C1NCC[C@H]([C@@H]2NC(=O)/C(=C/NC(N)=O)NC(=O)[C@H](CNC(=O)C[C@@H](N)CCCN)NC(=O)[C@H](CO)NC(=O)[C@@H](N)CNC2=O)N1 [capreomycin] (10 µM) | 0.148 | 100% (inactive)
29 | CC(C)C[C@H](NC(=O)[C@H](CCCCN)NC(=O)[C@H](CCCNC(=N)N)NC(=O)[C@H](C)NC(=O)[C@H](CO)NC(=O)[C@H](CCCCN)NC(=O)[C@H](CCCNC(=N)N)NC(=O)[C@H](C)NC(=O)CNC(=O)[C@@H](NC(=O)[C@H](Cc1ccccc1)NC(=O)CNC(=O)CNC(=O)[C@@H](N)Cc1ccccc1)[C@@H](C)O)C(=O)N[C@@H](C)C(=O)N[C@@H](CC(N)=O)C(=O)N[C@@H](CCC(N)=O)C(=O)O [orphanin-fq] (10 µM) | 0.0454 | 112% (inactive)
30 | CC(C)C[C@@H](NC(=O)[C@H](Cc1ccccc1)NC(=O)CNC(=O)[C@@H](C)NC(=O)[C@@H](N)Cc1ccc(O)cc1)C(=O)O (10 µM) | 0.159 | 97% (inactive)
31 | Fc1cc(F)c2c(c1)[C@H]1C=CC[C@H]1C(c1cccnc1)N2 (some centres undefined) [Golgicide A] (0.833333 µM) | 0.281 | 104% (inactive)
32 | O=C(c1ccc(C(=O)N2CCC(N3CCCC3)CC2)c(Nc2ccccc2)c1)N1CCC(N2CCCC2)CC1 (10 µM) | -0.0106 | 114% (inactive)
33 | CC(C)N(C[C@H]1O[C@@H](n2cnc3c(N)ncnc32)[C@H](O)[C@@H]1O)[C@H]1C[C@@H](CCc2nc3cc(C(C)(C)C)ccc3[nH]2)C1 (10 µM) | 0.122 | 110% (inactive)
34 | Nc1nnc(Sc2ncc([N+](=O)[O-])s2)s1 (0.833333 µM) | 0.248 | 90.5% (inactive)
35 | O=C(CCCN1CCC2(CC1)C(=O)N(Cc1cccc(F)c1)CN2c1ccccc1)c1ccc(F)cc1 [3'-fluorobenzylspiperone] (0.833333 µM) | 0.325 | 103% (inactive)
36 | O=CN1CCC(C(=O)NCCN2CCC(=C3c4ccccc4C=Cc4ccccc43)CC2)CC1 (10 µM) | 0.0149 | 100% (inactive)
37 | Cc1ccccc1OCC(O)CO (centres undefined) [mephenesin] (10 µM) | 0.141 | 99.5% (inactive)
38 | O=c1oc(-c2ccc(C(F)(F)F)cc2)nn1Cc1cc(Cl)ccc1O (10 µM) | 0.593 | 39.5% (active)
39 | C[C@@H]([C@H](O)c1ccc(O)cc1)N1CCC(Cc2ccccc2)CC1 (racemic) [ifenprodil] (10 µM) | 0.0632 | 100% (inactive)
40 | Cc1c(C)c2c(c(C)c1OC(=O)CCC(=O)O)CC[C@@](C)(CCC[C@H](C)CCC[C@H](C)CCCC(C)C)O2 [D-alpha-tocopheryl-succinate] (10 µM) | 0.0385 | 101% (inactive)
41 | c1coc(CNc2ncnc3[nH]cnc23)c1 [kinetin] (10 µM) | 0.0735 | 104% (inactive)
42 | CN(C)C(=O)N[C@H]1CC[C@H](CCN2CCN(c3cccc(Cl)c3Cl)CC2)CC1 [cariprazine] (10 µM) | -0.0979 | 113% (inactive)
43 | CC(Cc1ccc(O)cc1)NCC(O)c1cc(O)cc(O)c1 (centres undefined) [fenoterol] (10 µM) | -0.0121 | 106% (inactive)
44 | O=C(NC1(c2ccccc2)CC1)c1c(CN2CCC(N3CCCCC3)CC2)c(-c2cccc(C(F)(F)F)c2)nc2cc(Br)ccc12 (0.833333 µM) | -0.235 | 112% (inactive)
45 | CCCCOC(=O)c1ccccc1Nc1cccc(C(F)(F)F)c1 [ufenamate] (10 µM) | 0.129 | 100% (inactive)
46 | Cn1cncc1[C@@](N)(c1ccc(Cl)cc1)c1ccc2c(c1)c(-c1cccc(Cl)c1)cc(=O)n2C [tipifarnib] (0.833333 µM) | 0.398 | 89% (inactive)
47 | O=c1c(-c2ccc(O)cc2)coc2c([C@@H]3O[C@H](CO)[C@@H](O)[C@H](O)[C@H]3O)c(O)ccc12 [puerarin] (10 µM) | 0.0648 | 98.5% (inactive)
